# Shown are actives, neighbours in structure and some others; about 0.9% of the full set was active somewhere.
# Rhodamine fluor: qHTS Assay for Spectroscopic Profiling in Rhodamine Spectral Region | 59,000 compounds, 0.05% hits | max dye-equivalent concentration, M | AID 594, 2007 | Rhodamine-region fluorescence, 547/598 nm, Tris buffer; hits give high values; in the data active means max dye-equivalent concentration above about 11 nM; inconclusive means between about 1.1 nM and that limit
#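 Intensities are converted to rhodamine-equivalent concentration using a six-point rhodamine standard on each plate. Compounds sit 15 min at room temperature in 100 mM Tris buffer, pH 8.0; read uses the 547/598 nm excitation/emission pair.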
# A647 autofl: qHTS Assay for Spectroscopic Profiling in A647 Spectral Region. Compound fluorescence, A647 channel (570/671 nm), Tris buffer. max dye-equivalent concentration, M. 59,000 tested, under 10 active;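 further: values scaled relative to a standard on each plate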
#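 Tris 100 mM pH 8.0; cpd + A647 stds pin-transferred; 15 min RT; CCD imager, ex 570/em 671. Output = A647-equivalent conc. per cpd conc.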
# Fluorescein fluor: qHTS Assay for Spectroscopic Profiling in Fluorescein Spectral Region | Compound autofluorescence, 480/540 nm, fluorescein-equivalent; hits give high values | max fluorescein-equivalent concentration, M | 59,000 compounds, 0.91% hits | AID 593, 2007; in the data active means max fluorescein-equivalent concentration above about 10 nM; inconclusive means between about 1.1 nM and that limit
#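 Autofluorescence profiling; 100 mM Tris, pH 8.0; incubation 15 min at RT; ex/em 480/540 nm; result as fluorescein-equivalent concentration.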
# A488 autofl: qHTS Assay for Spectroscopic Profiling in A488 Spectral Region. compound autofluorescence, A488 spectral region, dye equivalency; Compound Type: qHTS ECL - MLSMR. max dye equivalency, M. 59,000 compounds, 0.1% hits. AID 591, 2007
#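 Readout is A488 dye-equivalent concentration, calibrated by a per-plate six-point Alexa 488 series. Compounds in 100 mM Tris buffer pH 8.0 were incubated 15 min at room temperature. Plates were imaged using 480 nm excitation/540 nm emission filters.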
# Resorufin autofl: qHTS Assay for Spectroscopic Profiling in Resorufin Spectral Region; max dye-equivalent concentration, M; 59,000 compounds, 0.04% hits; Compound fluorescence, resorufin region 547/598 nm, buffer; hits give high values; AID 588, 2007
#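 Tris 100 mM pH 8.0; compound added, 15 min RT; CCD imager read, ex 547 nm/em 598 nm; signal normalized to resorufin standard curve (six concentrations per plate) as dye-equivalent concentration.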
# Texas Red fluor: qHTS Assay for Spectroscopic Profiling in Texas Red Spectral Region; 59,000 compounds, 0.06% hits; Compound fluorescence, Texas Red channel, 547/618 nm; hits give high values; max dye-equivalent concentration, M; AID 587, 2007; in the data active means max dye-equivalent concentration above about 10 nM; inconclusive means between about 1.1 nM and that limit
#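 qHTS profiling of intrinsic compound fluorescence; 100 mM Tris pH 8.0; 15 min RT; ex 547 / em 618 nm; response expressed as Texas Red dye-equivalent concentration from six-point plate standard.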
# Numbers without * were called inactive; i = inactive; ? = inconclusive; ! = not confirmed by another sample. Unless noted, how the calls were made is not given here.
SMILES,Rhodamine fluor,A647 autofl,Fluorescein fluor,A488 autofl,Resorufin autofl,Texas Red fluor
CCN(CC)CC[n+]1ccc2c(C)c3[nH]c4ccccc4c3c(C)c2c1,i,4.04e-08,1.7e-08M*,i,i,i
C[C@H]1CS(=O)(=O)CCN1/N=C\c1ccc([N+](=O)[O-])o1,i,2.4e-09,i,i,i,i
Cn1cccc1C(=O)N1CCC[C@@]2(CCN(c3ccccc3)C2)C1,i,1.2e-09,1.1e-08M*,i,i,i
O=C(CCN1C(=O)C2CC=C(Cl)CC2C1=O)N1CCCCC1 (stereo not drawn),i,2.33e-08,2.93e-08M*,?,i,i
N=c1oc2c3c4c(cc2cc1C(=O)Nc1ccccc1)CCCN4CCC3,?,4.85e-08,4.74e-07M*,2.52e-08M*,i,?
CC1=C(\C=C/C(C)=C/C=C\C(C)=C\C(=O)Nc2ccc(O)cc2)C(C)(C)CCC1,i,8.9e-09,?,i,i,i
O=C(O)c1ccncc1.O=C(O)c1ccncc1.[Cl][Pt]([Cl])([Cl])[Cl],i,2.2e-09,?,i,i,i
Cc1ccc2[nH]c3c(c2c1)CN(C(=O)CN1CCN(c2ccccn2)CC1)CC3,i,3.88e-08,1.79e-08M*,i,i,i
Cc1ccc(/C=C/C2=Cc3c(sc(NC(=O)CSc4n[nH]c(N)n4)c3C#N)C(C)(C)C2)o1,2.77e-08M*,3.88e-08,1.18e-07M*,?,2.41e-08M*,5.86e-08M*
CCOC(=O)C1CCCN(c2nc3ccccc3nc2C(C#N)C(=O)NCc2ccccc2)C1 (stereo not drawn),i,1e-09,8.61e-07M*,4.98e-08M*,i,i
N#CC(C(=O)NC1CCCCC1)c1nc2ccccc2nc1N1CCCCC1 (stereo not drawn),i,2.15e-08,?,i,i,i
NS(=O)(=O)c1cc2c(cc1Cl)NCNS2(=O)=O,i,1.52e-08,1.08e-08M*!,i,i,i
C=C1CC[C@@H](O)C/C1=C/C=C1\CCC[C@]2(C)[C@@H]1CC[C@H]2[C@@H](C)CCCC(C)C,i,1e-09,i,i,i,i
COc1cc2nc(N3CC=[N+](C(=O)c4ccco4)CC3)nc(N)c2cc1OC,i,5.4e-09,i,i,i,i
Nc1c(C(=O)Nc2ccccc2)sc2nc(-c3ccco3)ccc12,i,6.2e-09,1.64e-08M*,i,i,?
CCN1CC=C2C(C#N)=C(N)C(C#N)(C#N)C(c3cc(Cl)ccc3Cl)C2C1 (stereo not drawn),i,5.19e-08,2.4e-08M*,i,i,i
CC1CCCN(c2nc3ccccc3nc2C(C#N)C(=O)OC2CCCCC2)C1 (stereo not drawn),i,1.04e-08,1.42e-08M*,i,i,?
Cn1c(CN2CCC(C(N)=O)CC2)c(C#N)c2ccccc21,i,6.4e-08,?,i,i,?
CC1(C)Cc2c(c(-c3ccco3)[nH]c(=O)c2C#N)CS1,i,6.1e-09,8.7e-08M*,?,i,?
OC[C@@H]1O[C@@H](n2cnc3c(N[C@@H]4C[C@@H]5CC[C@H]4C5)ncnc32)[C@@H](O)[C@H]1O,i,2.3e-09,i,i,i,?
C[C@H](N)C1CCC(C(=O)Nc2ccncc2)CC1 (stereo partly drawn),i,1.07e-08,i,i,i,?
C=CCn1c(=S)[nH]c2ccc(Br)cc2c1=O,i,7.9e-09,1.95e-08M*,i,i,i
COc1cccc2cc(C(=O)N3CCc4ccccc43)c(=O)oc12,i,1.17e-08,i,i,i,i
O=C(NCc1ccccc1F)C1CCN(C(=O)NCc2ccccc2)CC1,i,1.49e-08,i,i,i,i
COc1ccc(-n2c(=O)c(CCc3ccccc3)nc3cnc(N4CCN(C)CC4)nc32)cc1,i,1e-09,1.22e-08M*,i,i,i
